# Assay results: PubChem BioAssay (EPA / NIEHS)
# Several values for one entry are separate records, joined by “and”; a condition that tells them apart may be missing. Equal values may be shown once. Records with an inconclusive call do not appear. A structure can be active in one record and inactive in another. Activity calls are given as the source filed them. Rule for the calls: active = hit-call score of the fitted dose curve at least 0.9, where 1 is the maximum; inconclusive = response in the unintended direction; inactive = score below 0.9.
# Assays:
# [1] = target: D(1A) dopamine receptor (Homo sapiens) (UniProt P21728); assay: NVS_GPCR_hDRD1: NovaScreen (NVS) G Protein-Coupled Receptor Assay for human Dopamine Receptor D1 (DRD1) (AID 2283269)
# Procedure, shortened: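 Extracted HEK293 DRD1 is incubated 1 h with compound and a tritiated or iodinated radioligand, then filtered and counted. Screening runs 25 uM in duplicate with on-plate positive and negative controls.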
# [2] = target: Muscarinic acetylcholine receptor M1 (Homo sapiens) (UniProt P11229); assay: NVS_GPCR_hM1: NovaScreen (NVS) G Protein-Coupled Receptor Assay for human Muscarinic, M1 Receptor (AID 2283270)
# Procedure, shortened: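 Actives from a duplicate 25 uM single-point screen were retested in concentration series. Binding measured as displacement of a radioligand from CHO-derived receptor preparation, 1 h incubation, filtration and scintillation counting, analysed as signal loss against DMSO.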
# [3] = target: human Neurokinin, NK2 Receptor, TACR2 (gene 6865) (UniProt P21452); assay: NVS_GPCR_hNK2: NovaScreen (NVS) G Protein-Coupled Receptor Assay for human Neurokinin, NK2 Receptor (AID 2283278);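 note: actives reduce bound radioligand signal relative to DMSO baseline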
# Procedure, shortened: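 Test chemicals displace a radioligand from receptor prepared from CHO cells in a cell-free format, read after 4 hours by scintillation counting on filters. Screening starts at 25 uM in duplicate, and active chemicals then go to concentration series.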
# [4] = target: human Orphanin, Opioid Related Nociceptin Receptor 1 (ORL1), OPRL1 (gene 4987) (UniProt P41146); assay: NVS_GPCR_hORL1: NovaScreen (NVS) G Protein-Coupled Receptor Assay for human Orphanin, Opioid Related Nociceptin Receptor 1 (ORL1) (AID 2283283)
# Procedure, shortened: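 Cell-free binding using HEK293-derived receptor protein: radioligand displacement measured by filter scintillation 1 hour after dosing. Primary testing at 25 uM in duplicate, followed by singleton concentration series up to 50 uM; DMSO served as negative control.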
# [5] = target: Muscarinic acetylcholine receptor M2 (Homo sapiens) (UniProt P08172); assay: NVS_GPCR_hM2: NovaScreen (NVS) G Protein-Coupled Receptor Assay for human Muscarinic, M2 Receptor (AID 2283273)
# Procedure, shortened: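 Radioligand competition binding, cell-free, receptor from CHO; 1 h incubation; scintillation detection. Primary testing at 25 uM in duplicate.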
# [6] = target: human Thromboxane A2 Receptor (TXA2), TBXA2R (gene 6915) (UniProt P21731); assay: NVS_GPCR_hTXA2: NovaScreen (NVS) G Protein-Coupled Receptor Assay for human Thromboxane A2 Receptor (TXA2) (AID 2283282);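 note: actives reduce bound radioligand signal relative to DMSO baseline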
# Procedure, shortened: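 Cell-free radioligand binding with human platelet-derived receptor; 1 h after dosing, filter-based scintillation counting, loss of signal vs DMSO. Primary screen in duplicate at 25 uM.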
# [7] = target: human Adrenergic, Beta 3 Receptor (Adrb3), ADRB3 (gene 155) (UniProt P13945); assay: NVS_GPCR_hAdrb3: NovaScreen (NVS) G Protein-Coupled Receptor Assay for human Adrenergic, Beta 3 Receptor (Adrb3) (AID 2283262)
# Procedure, shortened: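 A cell-free filter binding assay read by scintillation counting, with displacement of a specific radioligand measured after 1 hour. The receptor source was SK-N-MC extracts (cells pretreated with isoproterenol and 8-bromo-cAMP). Compounds were first tested at 25 uM in duplicate and then in concentration series.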
# [8] = target: human Adrenergic, Beta 1 Receptor (Adrb1), ADRB1 (gene 153) (UniProt P08588); assay: NVS_GPCR_hAdrb1: NovaScreen (NVS) G Protein-Coupled Receptor Assay for human Adrenergic, Beta 1 Receptor (Adrb1) (AID 2283258)
# Procedure, shortened: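 Membranes/protein extracted from human neuroepithelioma cells, radioligand competition binding read by filtration and scintillation 2 h post-dose. Single 25 uM duplicate screen, then concentration-response follow-up; DMSO as negative control.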
# [9] = target: human Adrenergic, Alpha 2c Receptor (Adra2C), ADRA2C (gene 152) (UniProt P18825); assay: NVS_GPCR_hAdra2C: NovaScreen (NVS) G Protein-Coupled Receptor Assay for human Adrenergic, Alpha 2c Receptor (Adra2C) (AID 2283259)
# Procedure, shortened: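 Screened first in duplicate at 25 uM, with actives then run as concentration series. Membranes from Sf9 cells were exposed for 1 h, and displacement of radioligand was counted after filtration, using DMSO as baseline.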
# [10] = target: Beta-2 adrenergic receptor (Homo sapiens) (UniProt P07550); assay: NVS_GPCR_hAdrb2: NovaScreen (NVS) G Protein-Coupled Receptor Assay for human Adrenergic, Beta 2 Receptor (Adrb2) (AID 2283261)
# Procedure, shortened: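 Compounds screened in duplicate at 25 uM, then actives in concentration series. Human beta-2 receptor from CHO material, cell-free; radioligand displacement after 1 h measured by filtration and scintillation against DMSO baseline.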
# [11] = target: human Dopamine Receptor D2 (DRD2), DRD2 (gene 1813) (UniProt P14416); assay: NVS_GPCR_hDRD2s: NovaScreen (NVS) G Protein-Coupled Receptor Assay for human Dopamine Receptor D2 (DRD2) (AID 2283266)
# Procedure, shortened: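 Test compound (25 uM, duplicate in the primary screen; concentration series at follow-up) competed with radioligand for human DRD2 in CHO-derived membrane protein. Filter-based scintillation counting was done 1.5 hours after dosing, with loss of signal analysed against DMSO.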
# [12] = target: human Leukotriene B4 Receptor 1 (LTB4-BLT1), LTB4R (gene 1241) (UniProt Q15722); assay: NVS_GPCR_hLTB4_BLT1: NovaScreen (NVS) G Protein-Coupled Receptor Assay for human Leukotriene B4 Receptor 1 (LTB4-BLT1) (AID 2283271)
# Procedure, shortened: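 Cell-free human neutrophil receptor preparation, 1 h exposure, radioligand binding read by filter scintillation counting. Single 25 uM duplicate screen, then concentration series topping at 50 uM; binding loss scored against DMSO baseline.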
# [13] = target: human Muscarinic, M4 Receptor, CHRM4 (gene 1132) (UniProt P08173); assay: NVS_GPCR_hM4: NovaScreen (NVS) G Protein-Coupled Receptor Assay for human Muscarinic, M4 Receptor (AID 2283274)
# Procedure, shortened: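 Filter-based scintillation counting of radioligand bound to CHO-expressed human M4 preparations after 1 h; loss of signal fitted versus DMSO. Initial duplicate testing at 25 uM, concentration-response follow-up for actives.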
# [14] = target: Muscarinic acetylcholine receptor M5 (Homo sapiens) (UniProt P08912); assay: NVS_GPCR_hM5: NovaScreen (NVS) G Protein-Coupled Receptor Assay for human Muscarinic, M5 Receptor (AID 2283275)
# Procedure, shortened: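 Chemicals passing a primary duplicate screen at 25 uM were run as singleton concentration series, maximum 50 uM. Displacement of a specific radioligand from CHO-extracted receptor was read by filter scintillation after 1 h, relative to DMSO.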
# [15] = target: human Opioid Receptor Delta 1 (Opiate D1), OPRD1 (gene 4985) (UniProt P41143); assay: NVS_GPCR_hOpiate_D1: NovaScreen (NVS) G Protein-Coupled Receptor Assay for human Opioid Receptor Delta 1 (Opiate D1) (AID 2283280)
# Procedure, shortened: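 Membrane preparations from CHO cells bearing the human receptor were incubated 1 h with test chemical, and bound radioligand was counted after filtration. Actives from 25 uM duplicate screening were retested in concentration-response.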
# [16] = target: human Purinergic Receptor P2Y, P2RY1 (gene 5028) (UniProt P47900); assay: NVS_GPCR_hPY2: NovaScreen (NVS) G Protein-Coupled Receptor Assay for human Purinergic Receptor P2Y (AID 2283281)
# Procedure, shortened: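 Filtration scintillation readout of radioligand displacement on U937 extract, measured 1 h post-dosing. Single 25 uM duplicate screen, then singleton concentration series to 50 uM for chemicals passing threshold; DMSO as baseline.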
# Muscarinic acetylcholine receptor M2 (Homo sapiens), sequence (P08172 whole entry, looked up): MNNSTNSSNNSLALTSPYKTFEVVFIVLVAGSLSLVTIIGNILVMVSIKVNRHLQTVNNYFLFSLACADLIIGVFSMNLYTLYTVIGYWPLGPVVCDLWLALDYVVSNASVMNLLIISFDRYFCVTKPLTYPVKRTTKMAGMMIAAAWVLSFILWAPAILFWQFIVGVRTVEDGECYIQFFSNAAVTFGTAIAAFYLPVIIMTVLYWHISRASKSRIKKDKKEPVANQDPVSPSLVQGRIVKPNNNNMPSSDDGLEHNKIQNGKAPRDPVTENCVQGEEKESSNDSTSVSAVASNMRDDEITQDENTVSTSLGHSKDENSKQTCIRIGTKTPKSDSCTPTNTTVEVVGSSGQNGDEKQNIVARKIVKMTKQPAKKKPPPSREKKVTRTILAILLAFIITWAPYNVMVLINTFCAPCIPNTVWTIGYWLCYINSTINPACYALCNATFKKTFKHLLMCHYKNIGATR
# human Thromboxane A2 Receptor (TXA2), TBXA2R (gene 6915), sequence (P21731 whole entry, looked up): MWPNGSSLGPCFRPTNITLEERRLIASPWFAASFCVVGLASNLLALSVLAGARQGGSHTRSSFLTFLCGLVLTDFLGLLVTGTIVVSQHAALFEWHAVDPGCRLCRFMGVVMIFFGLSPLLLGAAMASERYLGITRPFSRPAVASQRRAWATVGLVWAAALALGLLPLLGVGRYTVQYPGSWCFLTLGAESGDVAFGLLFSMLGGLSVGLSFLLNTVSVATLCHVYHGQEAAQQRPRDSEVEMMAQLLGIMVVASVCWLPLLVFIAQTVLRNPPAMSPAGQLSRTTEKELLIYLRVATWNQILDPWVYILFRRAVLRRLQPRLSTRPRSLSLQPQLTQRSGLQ
# human Neurokinin, NK2 Receptor, TACR2 (gene 6865), sequence (P21452 whole entry, looked up): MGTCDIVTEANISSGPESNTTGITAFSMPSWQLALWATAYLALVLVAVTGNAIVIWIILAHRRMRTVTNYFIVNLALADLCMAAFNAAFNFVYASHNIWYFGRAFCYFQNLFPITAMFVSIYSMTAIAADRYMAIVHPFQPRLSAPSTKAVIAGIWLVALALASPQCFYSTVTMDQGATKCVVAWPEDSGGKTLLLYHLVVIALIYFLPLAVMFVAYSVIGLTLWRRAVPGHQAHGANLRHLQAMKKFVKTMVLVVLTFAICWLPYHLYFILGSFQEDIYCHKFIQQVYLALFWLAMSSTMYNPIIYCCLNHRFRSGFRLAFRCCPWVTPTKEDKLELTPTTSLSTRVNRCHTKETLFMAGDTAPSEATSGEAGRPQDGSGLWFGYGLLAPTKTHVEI
# D(1A) dopamine receptor (Homo sapiens), sequence (P21728 whole entry, looked up): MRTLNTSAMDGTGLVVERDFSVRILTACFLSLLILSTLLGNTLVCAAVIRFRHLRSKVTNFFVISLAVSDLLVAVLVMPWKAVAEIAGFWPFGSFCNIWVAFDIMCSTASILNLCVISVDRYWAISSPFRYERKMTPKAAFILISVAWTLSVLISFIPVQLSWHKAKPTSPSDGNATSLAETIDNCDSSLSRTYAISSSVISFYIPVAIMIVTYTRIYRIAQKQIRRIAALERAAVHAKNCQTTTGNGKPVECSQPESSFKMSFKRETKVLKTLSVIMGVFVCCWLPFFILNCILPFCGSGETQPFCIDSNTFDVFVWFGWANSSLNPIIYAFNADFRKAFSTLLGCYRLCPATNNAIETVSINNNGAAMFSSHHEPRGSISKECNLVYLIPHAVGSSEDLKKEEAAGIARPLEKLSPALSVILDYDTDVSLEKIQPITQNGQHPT
# human Orphanin, Opioid Related Nociceptin Receptor 1 (ORL1), OPRL1 (gene 4987), sequence (P41146 whole entry, looked up): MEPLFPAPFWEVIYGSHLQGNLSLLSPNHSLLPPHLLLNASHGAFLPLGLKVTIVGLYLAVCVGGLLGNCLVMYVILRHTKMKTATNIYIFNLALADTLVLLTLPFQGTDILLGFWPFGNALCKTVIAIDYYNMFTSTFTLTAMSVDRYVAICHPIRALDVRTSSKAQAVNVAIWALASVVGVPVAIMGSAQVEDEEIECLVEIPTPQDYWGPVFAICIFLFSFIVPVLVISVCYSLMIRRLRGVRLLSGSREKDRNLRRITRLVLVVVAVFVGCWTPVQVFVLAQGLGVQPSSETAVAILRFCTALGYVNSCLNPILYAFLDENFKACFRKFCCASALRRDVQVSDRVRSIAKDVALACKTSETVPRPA
# human Leukotriene B4 Receptor 1 (LTB4-BLT1), LTB4R (gene 1241), sequence (Q15722 whole entry, looked up): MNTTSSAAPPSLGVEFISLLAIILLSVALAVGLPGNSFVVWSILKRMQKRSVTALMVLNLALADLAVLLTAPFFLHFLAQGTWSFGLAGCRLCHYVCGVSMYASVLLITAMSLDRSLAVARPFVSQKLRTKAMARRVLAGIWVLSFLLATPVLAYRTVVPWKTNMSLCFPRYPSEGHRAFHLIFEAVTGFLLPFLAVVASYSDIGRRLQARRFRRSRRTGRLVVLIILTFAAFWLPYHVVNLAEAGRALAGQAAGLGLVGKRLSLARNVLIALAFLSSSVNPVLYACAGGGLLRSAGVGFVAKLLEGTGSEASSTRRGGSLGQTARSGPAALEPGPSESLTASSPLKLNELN
# human Dopamine Receptor D2 (DRD2), DRD2 (gene 1813), sequence (P14416 whole entry, looked up): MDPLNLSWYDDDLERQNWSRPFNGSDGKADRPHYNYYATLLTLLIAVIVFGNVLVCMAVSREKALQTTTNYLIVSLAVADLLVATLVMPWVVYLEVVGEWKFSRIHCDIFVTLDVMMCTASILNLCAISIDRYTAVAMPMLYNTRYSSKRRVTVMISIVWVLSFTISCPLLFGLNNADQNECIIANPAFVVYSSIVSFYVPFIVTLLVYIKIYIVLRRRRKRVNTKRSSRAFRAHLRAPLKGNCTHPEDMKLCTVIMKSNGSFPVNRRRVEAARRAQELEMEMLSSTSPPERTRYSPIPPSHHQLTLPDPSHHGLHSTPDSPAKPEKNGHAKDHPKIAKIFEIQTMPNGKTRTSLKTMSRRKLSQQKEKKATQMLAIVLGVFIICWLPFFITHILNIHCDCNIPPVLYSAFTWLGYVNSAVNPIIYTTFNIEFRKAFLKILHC
# human Adrenergic, Beta 1 Receptor (Adrb1), ADRB1 (gene 153), sequence (P08588 whole entry, looked up): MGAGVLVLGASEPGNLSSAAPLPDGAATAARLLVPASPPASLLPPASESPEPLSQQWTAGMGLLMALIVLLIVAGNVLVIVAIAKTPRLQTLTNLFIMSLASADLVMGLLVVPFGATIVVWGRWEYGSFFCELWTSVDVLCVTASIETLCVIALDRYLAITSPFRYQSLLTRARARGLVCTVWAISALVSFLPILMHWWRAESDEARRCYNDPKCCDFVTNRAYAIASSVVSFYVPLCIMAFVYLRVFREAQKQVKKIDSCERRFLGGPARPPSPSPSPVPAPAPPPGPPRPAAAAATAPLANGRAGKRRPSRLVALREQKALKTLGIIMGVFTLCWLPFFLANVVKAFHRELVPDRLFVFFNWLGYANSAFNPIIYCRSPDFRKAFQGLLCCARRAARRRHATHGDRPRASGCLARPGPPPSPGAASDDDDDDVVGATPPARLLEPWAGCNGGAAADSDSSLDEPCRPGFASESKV
# Muscarinic acetylcholine receptor M5 (Homo sapiens), sequence (P08912 whole entry, looked up): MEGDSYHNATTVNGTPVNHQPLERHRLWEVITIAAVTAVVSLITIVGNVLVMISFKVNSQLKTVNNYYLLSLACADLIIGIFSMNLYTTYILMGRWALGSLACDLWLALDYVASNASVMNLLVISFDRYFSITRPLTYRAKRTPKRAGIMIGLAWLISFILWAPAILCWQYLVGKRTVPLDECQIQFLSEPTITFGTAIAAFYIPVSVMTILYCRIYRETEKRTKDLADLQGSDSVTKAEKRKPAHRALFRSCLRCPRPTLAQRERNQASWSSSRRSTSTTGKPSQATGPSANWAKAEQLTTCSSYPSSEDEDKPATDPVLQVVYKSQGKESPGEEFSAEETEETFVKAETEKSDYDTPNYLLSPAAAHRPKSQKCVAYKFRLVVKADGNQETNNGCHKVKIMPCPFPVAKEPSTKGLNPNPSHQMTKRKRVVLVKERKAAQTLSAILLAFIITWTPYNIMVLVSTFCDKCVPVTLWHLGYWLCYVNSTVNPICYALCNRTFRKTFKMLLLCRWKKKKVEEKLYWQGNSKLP
# human Adrenergic, Beta 3 Receptor (Adrb3), ADRB3 (gene 155), sequence (P13945 whole entry, looked up): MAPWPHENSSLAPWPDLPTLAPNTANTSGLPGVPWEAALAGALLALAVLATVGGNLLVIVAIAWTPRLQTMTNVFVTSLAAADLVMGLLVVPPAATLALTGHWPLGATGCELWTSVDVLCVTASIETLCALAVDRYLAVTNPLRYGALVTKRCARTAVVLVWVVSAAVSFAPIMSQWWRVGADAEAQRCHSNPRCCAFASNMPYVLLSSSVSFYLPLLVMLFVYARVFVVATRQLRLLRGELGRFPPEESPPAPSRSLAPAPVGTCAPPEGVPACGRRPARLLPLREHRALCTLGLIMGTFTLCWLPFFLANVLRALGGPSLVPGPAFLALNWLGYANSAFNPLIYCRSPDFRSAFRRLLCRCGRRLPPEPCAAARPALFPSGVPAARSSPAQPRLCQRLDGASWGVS
# Beta-2 adrenergic receptor (Homo sapiens), sequence (P07550 whole entry, looked up): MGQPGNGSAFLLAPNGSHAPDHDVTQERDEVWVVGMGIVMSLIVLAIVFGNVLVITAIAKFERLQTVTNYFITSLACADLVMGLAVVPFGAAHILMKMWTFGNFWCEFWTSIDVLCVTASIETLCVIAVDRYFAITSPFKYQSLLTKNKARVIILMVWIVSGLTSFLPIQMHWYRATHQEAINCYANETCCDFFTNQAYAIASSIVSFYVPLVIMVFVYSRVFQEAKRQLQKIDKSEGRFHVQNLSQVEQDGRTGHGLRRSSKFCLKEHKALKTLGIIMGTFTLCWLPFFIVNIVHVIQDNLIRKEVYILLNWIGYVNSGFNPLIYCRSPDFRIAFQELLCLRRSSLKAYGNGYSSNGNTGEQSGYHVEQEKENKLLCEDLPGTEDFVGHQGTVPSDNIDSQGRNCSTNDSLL
compound,measurement,setting,value
NC(=NCCCCCCN=C(N)/N=C(\N)Nc1ccc(Cl)cc1)/N=C(\N)Nc1ccc(Cl)cc1,AC50,[1],0.618 µM (active)
same,AC50,[2],3.15 µM (active)
same,AC50,[3],2.18 µM (active)
same,AC50,[4],4.71 µM (active)
CCCCCCCCCCCCCCCCCC[N+](C)(C)Cc1ccccc1,AC50,[1],2.22 µM (active)
same,AC50,[5],314 nM (active)
same,AC50,[3],2.55 µM (active)
NS(=O)(=O)O,outcome,[6],inactive
O=C(CCCN1CCC(O)(c2ccc(Cl)cc2)CC1)c1ccc(F)cc1,outcome,[7],inactive
same,outcome,[3],inactive
C=Cc1ccc(O)c(OC)c1,outcome,[6],inactive
CCOC(=O)CN[C@@H](C(=O)N1CC[C@H]1C(=O)NCc1ccc(/C(N)=N/O)cc1)C1CCCCC1,outcome,[1],inactive
OCC(CO)(CBr)CBr,outcome,[6],inactive
CCC(=O)O,outcome,[6],inactive
N=C(N)c1ccc(OCCCCCOc2ccc(C(=N)N)cc2)cc1,AC50,[8],20.4 µM (active)
same,AC50,[9],7.57 µM (active)
same,AC50,[10],21.9 µM (active)
same,outcome,[11],inactive
same,AC50,[1],12.3 µM (active)
same,outcome,[12],inactive
same,AC50,[13],2.83 µM (active)
same,AC50,[14],8.19 µM (active)
same,outcome,[3],inactive
same,AC50,[15],8.49 µM (active)
same,AC50,[4],27.8 µM (active)
CCCCC=O,outcome,[16],inactive
CC(O)COc1ccccc1 (stereo not drawn),outcome,[6],inactive
O=C1OC2(c3ccccc31)c1cc(I)c(O)c(I)c1Oc1c2cc(I)c(O)c1I,AC50,[1],0.594 µM (active)
same,AC50,[3],1.78 µM (active)
same,AC50,[6],1.24 µM (active)
CC(C)(C)c1ccc(O)c(O)c1,AC50,[1],25 µM (active)
same,AC50,[3],16 µM (active)
same,outcome,[3],inactive
CN(C)c1ccc(C(=C2C=CC(=[N+](C)C)C=C2)c2ccccc2)cc1,AC50,[1],2.97 µM (active) and 3.18 µM (active)
same,AC50,[5],4.03 µM (active) and 2.32 µM (active)
same,AC50,[3],5.94 µM (active) and 1.63 µM (active)
same,AC50,[6],12.5 µM (active)
same,outcome,[6],inactive
